The supplement of paper PMC10849652
The full data set covers some 7,900 targets. This sample favours those with a hit. About 0.6% of all pairs of compound and target were hits. Values without a mark were called inactive.

Experiments:
Test in all cases: log2 fold change, soluble protein after heating vs DMSO (PISA); higher = thermal stabilisation; K562 cells, 10 uM, 30 min; active = over 0.2 and 3.5 SD of the protein, either way, in both replicates (recomputed)
bafetinib = compound: Cc1ccc(NC(=O)c2ccc(CN3CC[C@H](N(C)C)C3)c(C(F)(F)F)c2)cc1Nc1nccc(-c2cncnc2)n1 [bafetinib]
Outline: (§1)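 Soluble protein was quantified by TMTpro 16plex LC-MS/MS after channel sums were equalised. It was obtained as the supernatant after 21,000xg for 90 min from pooled aliquots of K562 cells (2×10^6 cells/mL, 10 μM compound, 30 min) heated for 3 min across 48°C-58°C and extracted in PBS with 0.5% NP-40 at 4°C. Thermal stability values are relative to control samples and come from duplicates. They are given as log2 fold changes.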

[1] = compound: Cc1cccc(CC(=O)N2CCc3c2ccc(-c2cn(C)c4ncnc(N)c24)c3F)n1
Outline: as §1

nilotinib = compound: Cc1cn(-c2cc(NC(=O)c3ccc(C)c(Nc4nccc(-c5cccnc5)n4)c3)cc(C(F)(F)F)c2)cn1 [nilotinib]
Outline: as §1

[2] = compound: Cc1nc(Nc2n[nH]c3c2CN(C(=O)N[C@H](CN(C)C)c2ccccc2)C3(C)C)c2sccc2n1
Outline: as §1

dasatinib = compound: Cc1nc(Nc2ncc(C(=O)Nc3c(C)cccc3Cl)s2)cc(N2CCN(CCO)CC2)n1 [dasatinib]
Outline: as §1

[3] = compound: Cc1ncc(-c2ccnc(Nc3ccc(S(C)(=O)=O)cc3)n2)n1C(C)C
Outline: as §1

[4] = compound: Cn1cc(-c2ccc3c(c2)CCN3C(=O)Cc2cccc(C(F)(F)F)c2)c2c(N)ncnc21
Outline: as §1

[5] = compound: Cn1cc(-c2ccc3nnc(C(F)(F)c4ccc5ncccc5c4)n3n2)cn1
Outline: as §1

tipifarnib = compound: Cn1cncc1[C@@](N)(c1ccc(Cl)cc1)c1ccc2c(c1)c(-c1cccc(Cl)c1)cc(=O)n2C [tipifarnib]
Outline: as §1

mubritinib = compound: FC(F)(F)c1ccc(/C=C/c2nc(COc3ccc(CCCCn4ccnn4)cc3)co2)cc1 [mubritinib]
Outline: as §1

[6] = compound: NC(=O)Nc1cc(-c2cccc(F)c2)sc1C(=O)N[C@H]1CCCNC1
Outline: as §1

[7] = compound: NC(=O)c1cnc(N[C@@H]2CCCC[C@@H]2N)nc1Nc1cccc(-n2nccn2)c1
Outline: as §1

[8] = compound: NC1(c2ccc(-c3nc4ccn5c(=O)[nH]nc5c4cc3-c3ccccc3)cc2)CCC1
Outline: as §1

[9] = compound: NCC(=O)Nc1ccc(-n2nc(C(F)(F)F)cc2-c2ccc3c(ccc4ccccc43)c2)cc1
Outline: as §1

entinostat = compound: Nc1ccccc1NC(=O)c1ccc(CNC(=O)OCc2cccnc2)cc1 [entinostat]
Outline: as §1

vorinostat = compound: O=C(CCCCCCC(=O)Nc1ccccc1)NO [vorinostat]
Outline: as §1

citarinostat = compound: O=C(CCCCCCNC(=O)c1cnc(N(c2ccccc2)c2ccccc2Cl)nc1)NO [citarinostat]
Outline: as §1

silmitasertib = compound: O=C(O)c1ccc2c(c1)nc(Nc1cccc(Cl)c1)c1ccncc12 [silmitasertib]
Outline: as §1

[10] = compound: O=C1NC(=O)C(c2cnc3ccccn23)=C1c1cn2c3c(cc(F)cc13)CN(C(=O)N1CCCCC1)CC2
Outline: as §1

[11] = compound: c1cc(OCCN2CCCCC2)cc(-c2n[nH]c3ccc(-c4nnc[nH]4)cc23)c1
Outline: as §1

Sequence of UniProt P10606 (P10606 whole entry, looked up): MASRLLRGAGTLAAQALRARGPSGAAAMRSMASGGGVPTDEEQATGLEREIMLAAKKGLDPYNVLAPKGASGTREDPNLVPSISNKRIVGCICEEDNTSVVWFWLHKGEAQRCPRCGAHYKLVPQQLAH
Sequence of UniProt Q99807 (Q99807 whole entry, looked up): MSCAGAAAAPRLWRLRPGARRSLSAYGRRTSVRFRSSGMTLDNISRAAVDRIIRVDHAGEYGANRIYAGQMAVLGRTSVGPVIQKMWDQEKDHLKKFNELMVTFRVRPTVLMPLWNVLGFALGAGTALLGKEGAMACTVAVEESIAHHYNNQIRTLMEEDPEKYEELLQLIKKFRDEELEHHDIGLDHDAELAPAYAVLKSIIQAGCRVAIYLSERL
Sequence of UniProt Q6NZI2 (Q6NZI2 whole entry, looked up): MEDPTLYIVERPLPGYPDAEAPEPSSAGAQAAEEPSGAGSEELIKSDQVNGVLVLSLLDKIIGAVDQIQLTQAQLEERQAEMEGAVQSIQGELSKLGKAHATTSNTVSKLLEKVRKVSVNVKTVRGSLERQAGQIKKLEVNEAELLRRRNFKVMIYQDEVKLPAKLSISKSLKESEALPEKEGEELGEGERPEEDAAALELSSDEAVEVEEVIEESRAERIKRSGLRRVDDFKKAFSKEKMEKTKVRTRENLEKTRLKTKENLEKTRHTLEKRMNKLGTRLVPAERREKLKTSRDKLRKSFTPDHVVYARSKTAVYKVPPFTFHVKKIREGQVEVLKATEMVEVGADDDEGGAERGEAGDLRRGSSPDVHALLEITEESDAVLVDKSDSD
Sequence of UniProt Q12873 (Q12873 whole entry, looked up): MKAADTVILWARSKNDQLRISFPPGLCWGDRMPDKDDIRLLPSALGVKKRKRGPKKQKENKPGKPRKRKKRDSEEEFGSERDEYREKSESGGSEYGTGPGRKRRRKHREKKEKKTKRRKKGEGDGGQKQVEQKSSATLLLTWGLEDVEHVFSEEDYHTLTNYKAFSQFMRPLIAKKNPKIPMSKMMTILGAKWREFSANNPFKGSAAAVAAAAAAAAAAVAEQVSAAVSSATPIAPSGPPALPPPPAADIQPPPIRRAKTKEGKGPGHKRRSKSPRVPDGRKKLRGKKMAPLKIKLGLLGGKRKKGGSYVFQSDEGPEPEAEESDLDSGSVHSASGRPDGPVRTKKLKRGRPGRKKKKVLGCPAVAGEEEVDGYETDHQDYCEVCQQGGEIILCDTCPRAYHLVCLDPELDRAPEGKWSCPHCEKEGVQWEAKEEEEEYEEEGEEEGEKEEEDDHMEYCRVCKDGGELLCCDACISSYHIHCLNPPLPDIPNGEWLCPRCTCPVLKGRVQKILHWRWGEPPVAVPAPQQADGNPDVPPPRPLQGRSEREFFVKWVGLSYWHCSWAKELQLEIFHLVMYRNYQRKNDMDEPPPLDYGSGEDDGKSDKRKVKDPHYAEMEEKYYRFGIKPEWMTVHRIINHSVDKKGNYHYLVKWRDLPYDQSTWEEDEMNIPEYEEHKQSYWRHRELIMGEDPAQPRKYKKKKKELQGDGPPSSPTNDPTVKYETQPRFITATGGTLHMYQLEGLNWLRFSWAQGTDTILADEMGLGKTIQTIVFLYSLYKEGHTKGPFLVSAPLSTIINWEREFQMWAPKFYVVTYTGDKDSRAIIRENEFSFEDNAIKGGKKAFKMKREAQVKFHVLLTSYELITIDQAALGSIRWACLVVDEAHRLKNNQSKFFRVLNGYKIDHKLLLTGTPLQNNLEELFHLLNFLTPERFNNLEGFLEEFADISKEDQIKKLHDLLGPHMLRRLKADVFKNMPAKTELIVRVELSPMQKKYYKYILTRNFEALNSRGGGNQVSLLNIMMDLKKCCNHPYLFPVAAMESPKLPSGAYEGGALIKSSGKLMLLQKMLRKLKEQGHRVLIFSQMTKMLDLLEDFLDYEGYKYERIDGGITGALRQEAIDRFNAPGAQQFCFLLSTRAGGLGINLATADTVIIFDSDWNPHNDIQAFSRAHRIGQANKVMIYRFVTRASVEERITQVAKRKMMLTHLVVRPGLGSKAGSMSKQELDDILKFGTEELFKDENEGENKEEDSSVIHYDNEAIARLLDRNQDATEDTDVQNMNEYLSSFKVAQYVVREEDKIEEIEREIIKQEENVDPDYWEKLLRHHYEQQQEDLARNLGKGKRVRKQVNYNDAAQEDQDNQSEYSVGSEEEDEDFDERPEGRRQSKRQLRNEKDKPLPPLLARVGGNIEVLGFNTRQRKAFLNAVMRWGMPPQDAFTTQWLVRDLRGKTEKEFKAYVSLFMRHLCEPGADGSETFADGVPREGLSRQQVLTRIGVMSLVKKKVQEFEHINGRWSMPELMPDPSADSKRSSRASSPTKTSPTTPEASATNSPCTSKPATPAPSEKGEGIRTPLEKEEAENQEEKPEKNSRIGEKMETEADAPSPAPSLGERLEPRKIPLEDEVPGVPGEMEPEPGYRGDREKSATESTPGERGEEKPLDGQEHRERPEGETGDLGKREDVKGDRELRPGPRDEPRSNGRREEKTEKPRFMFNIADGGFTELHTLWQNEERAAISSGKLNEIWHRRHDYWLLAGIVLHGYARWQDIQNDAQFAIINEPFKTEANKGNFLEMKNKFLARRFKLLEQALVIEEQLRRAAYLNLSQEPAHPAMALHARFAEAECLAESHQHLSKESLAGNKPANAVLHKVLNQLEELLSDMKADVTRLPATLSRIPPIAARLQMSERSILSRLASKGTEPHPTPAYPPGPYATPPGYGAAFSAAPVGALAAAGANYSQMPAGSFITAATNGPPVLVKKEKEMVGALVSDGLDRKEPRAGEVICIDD
Sequence of UniProt P08962 (P08962 whole entry, looked up): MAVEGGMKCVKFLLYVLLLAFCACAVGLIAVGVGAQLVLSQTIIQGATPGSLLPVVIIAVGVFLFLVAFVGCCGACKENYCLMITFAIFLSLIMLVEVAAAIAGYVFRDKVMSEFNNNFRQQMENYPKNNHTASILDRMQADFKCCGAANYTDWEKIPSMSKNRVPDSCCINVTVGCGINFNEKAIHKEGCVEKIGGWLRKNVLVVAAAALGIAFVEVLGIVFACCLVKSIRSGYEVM
Sequence of UniProt Q8IWX8 (Q8IWX8 whole entry, looked up): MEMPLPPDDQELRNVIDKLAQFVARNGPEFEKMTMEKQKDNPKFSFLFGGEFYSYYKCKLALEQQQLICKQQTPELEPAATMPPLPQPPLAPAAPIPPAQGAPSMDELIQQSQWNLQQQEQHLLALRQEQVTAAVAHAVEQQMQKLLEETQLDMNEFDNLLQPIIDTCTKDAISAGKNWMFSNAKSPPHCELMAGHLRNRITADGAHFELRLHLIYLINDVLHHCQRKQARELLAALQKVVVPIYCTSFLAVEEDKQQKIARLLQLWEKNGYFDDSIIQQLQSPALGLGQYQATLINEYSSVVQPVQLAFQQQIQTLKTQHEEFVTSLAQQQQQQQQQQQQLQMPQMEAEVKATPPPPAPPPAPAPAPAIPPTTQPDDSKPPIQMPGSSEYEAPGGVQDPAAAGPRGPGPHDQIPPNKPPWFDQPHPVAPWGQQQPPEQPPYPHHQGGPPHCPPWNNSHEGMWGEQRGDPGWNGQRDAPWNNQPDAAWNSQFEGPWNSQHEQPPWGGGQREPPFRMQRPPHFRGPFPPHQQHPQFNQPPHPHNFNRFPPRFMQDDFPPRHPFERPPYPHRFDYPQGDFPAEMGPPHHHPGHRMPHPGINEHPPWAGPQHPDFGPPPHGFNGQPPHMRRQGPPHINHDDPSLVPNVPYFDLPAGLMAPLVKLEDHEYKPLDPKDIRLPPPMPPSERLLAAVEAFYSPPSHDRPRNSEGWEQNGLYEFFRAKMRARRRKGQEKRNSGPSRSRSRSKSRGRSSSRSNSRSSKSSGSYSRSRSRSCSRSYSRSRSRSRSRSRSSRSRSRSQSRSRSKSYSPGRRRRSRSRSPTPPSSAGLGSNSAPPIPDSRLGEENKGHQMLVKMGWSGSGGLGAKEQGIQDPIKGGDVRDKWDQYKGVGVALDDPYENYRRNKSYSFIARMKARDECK
Sequence of UniProt Q8N1G2 (Q8N1G2 whole entry, looked up): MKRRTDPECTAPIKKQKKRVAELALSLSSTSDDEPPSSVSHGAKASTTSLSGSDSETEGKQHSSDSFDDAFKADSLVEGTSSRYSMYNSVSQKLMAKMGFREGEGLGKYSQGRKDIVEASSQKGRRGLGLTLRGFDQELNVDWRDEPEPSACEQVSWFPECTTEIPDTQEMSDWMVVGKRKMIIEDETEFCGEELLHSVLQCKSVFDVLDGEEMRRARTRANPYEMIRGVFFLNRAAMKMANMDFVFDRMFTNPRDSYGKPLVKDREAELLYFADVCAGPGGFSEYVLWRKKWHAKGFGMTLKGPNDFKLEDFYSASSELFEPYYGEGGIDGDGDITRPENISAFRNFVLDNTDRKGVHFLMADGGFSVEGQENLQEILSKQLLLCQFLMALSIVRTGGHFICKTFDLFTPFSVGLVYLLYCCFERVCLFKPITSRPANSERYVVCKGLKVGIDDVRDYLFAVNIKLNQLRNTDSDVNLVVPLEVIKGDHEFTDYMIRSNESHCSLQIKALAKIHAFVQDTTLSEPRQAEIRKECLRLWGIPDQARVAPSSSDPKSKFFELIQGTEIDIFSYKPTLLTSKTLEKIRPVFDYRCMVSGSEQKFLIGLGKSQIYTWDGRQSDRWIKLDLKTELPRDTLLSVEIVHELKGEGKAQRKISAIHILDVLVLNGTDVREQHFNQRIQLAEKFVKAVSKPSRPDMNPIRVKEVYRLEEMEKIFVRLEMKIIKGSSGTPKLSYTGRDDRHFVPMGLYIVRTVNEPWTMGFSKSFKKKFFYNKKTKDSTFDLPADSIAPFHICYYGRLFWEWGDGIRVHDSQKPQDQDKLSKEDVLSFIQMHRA
Sequence of UniProt Q8N4Q1 (Q8N4Q1 whole entry, looked up): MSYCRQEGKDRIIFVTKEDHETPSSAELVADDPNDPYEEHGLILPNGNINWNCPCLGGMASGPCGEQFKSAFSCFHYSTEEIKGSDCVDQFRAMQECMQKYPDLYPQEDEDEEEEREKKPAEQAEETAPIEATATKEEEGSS

Target	log2 fold change (bafetinib)	log2 fold change [1]	log2 fold change (nilotinib)	log2 fold change [2]	log2 fold change (dasatinib)	log2 fold change [3]	log2 fold change [4]	log2 fold change [5]	log2 fold change (tipifarnib)	log2 fold change (mubritinib)	log2 fold change [6]	log2 fold change [7]	log2 fold change [8]	log2 fold change [9]	log2 fold change (entinostat)	log2 fold change (vorinostat)	log2 fold change (citarinostat)	log2 fold change (silmitasertib)	log2 fold change [10]	log2 fold change [11]
CDC42BPA isoform 6 (UniProt Q5VT25)	0.051	0.102	0.28	-0.682 (active)	-0.254	0.135	0.036	0.008	-0.185	0.037	-0.325	-0.334	-0.06	-0.003	0.012	0.051	0.115	0.11	-0.041	-0.203
CHCHD4 isoform 2 (UniProt Q8N4Q1)	0	0.764 (active)	-0.054	-0.015	-0.121	-0.039	-0.185	-0.059	-0.208	0	0.335	0.06	-0.007	0.084	0.339	0.442	-0.013	0.038	0.123	0.027
CHD3 isoform 3 (UniProt Q12873)	0.01	0.004	-0.093	-0.274	-0.086	-0.172	-0.06	0.063	-0.089	-0.058	0.023	-0.152	-0.113	-0.013	0.036	0.101	0.057	0.154	0.057	-0.101
CNOT1 (UniProt A5YKK6)	0.009	0.033	-0.066	-0.058	-0.106	-0.014	0.023	-0.035	-0.061	0.052	0	0.01	-0.075	-0.026	0.024	0.035	0.05	0.055	0.004	-0.032
CES2 isoform 4 (UniProt O00748)	-0.006	-0.104	0.274	-0.045	0.119	-0.036	0.489 (active)	0.166	0.28	0.111	0.116	0.017	-0.051	0.095	-0.083	-0.017	-0.083	0.076	0.027	-0.016
COX5B (UniProt P10606)	-0.032	0.013	0.026	0.011	0.105	-0.043	0.134	0.221	-0.108	0.024	0.041	0.031	0.053	-0.015	-0.006	-0.151	0.02	-0.04	-0.131	0.034
CCNT1 (UniProt O60563)	0.062	0.036	0.027	-0.272	-0.016	-0.301	-0.051	-0.122	0.142	-0.093	-0.027	-0.03	-0.021	-0.02	0.034	0.176	0.053	0	0.047	-0.094
COQ7 (UniProt Q99807)	-0.168	-0.062	0.006	-0.103	-0.006	-0.033	0.055	0.095	0.029	0.055	-0.12	-0.009	-0.076	-0.007	0	-0.032	0.083	0.008	-0.002	0.015
CLUH (UniProt O75153)	0.007	0.045	0.191	0.108	-0.093	-0.068	0.067	0.478 (active)	-0.022	-0.018	-0.002	-0.072	0.023	-0.025	0.022	0.05	-0.08	0.063	0.133	0.041
CLUH, A0A494C0R8	0.016	-0.445	0.264	0.015	-0.051	0	-0.018	0.532 (active)	0.145	0.072	0.031	0.031	-0.003	-0.062	0.09	0.195	-0.026	0.046	0.118	-0.08
CHERP (UniProt Q8IWX8)	0.057	0.092	-0.13	-0.353	-0.086	0.011	0.011	0.025	0.005	-0.07	0.015	-0.054	-0.096	-0.095	0.129	0.099	-0.001	0.03	-0.121	-0.042
CPSF7 isoform 3 (UniProt Q8N684)	0.07	-0.107	0.028	-0.552 (active)	0.012	0.044	0.003	-0.027	-0.048	-0.048	-0.063	0.025	0.027	0.013	-0.023	0.01	0.001	-0.069	0.054	-0.035
CD63 (UniProt P08962)	-0.069	-0.059	-0.023	0.074	0.021	0.002	-0.047	0.002	0.043	-0.003	-0.026	-0.001	-0.05	-0.035	-0.004	-0.066	0.026	0.02	0.051	-0.063
CAMKK2 (UniProt Q96RR4)	0.04	-0.144	-0.008	0.226	0	-0.14	-0.083	0.102	-0.076	-0.024	-0.088	-0.389	-0.113	-0.047	0.015	0.323	-0.144	0.128	-0.038	0.036
CAVIN1 (UniProt Q6NZI2)	0.114	0.004	-0.047	0.104	-0.001	-0.11	-0.157	-0.204	0.125	-0.067	0.034	-0.07	0.046	0.074	0.008	0.004	-0.004	0.041	0.108	-0.087
CMTR1 (UniProt Q8N1G2)	-0.054	0	-0.059	-0.01	-0.059	0.035	-0.033	0.044	-0.03	0.029	-0.022	-0.015	-0.135	-0.01	-0.025	0.026	0.002	0.004	-0.083	-0.009
